Test [1] in a line: Nuclear factor erythroid 2-related factor 2/antioxidant responsive element (Nrf2/ARE) small molecule agonists: qHTS cell viability counter screen in human keratinocytes (AID 1919968; active = well fitted curve in the direction sought with a large enough effect in the repeat runs; an effect the other way counts as inactive or inconclusive; note: nearly all actives have a fitted effect of over 55% in size). A digest of the protocol:
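Parallel cytotoxicity read: KeratinoSens HaCaT cells, compound treatment 23 h, viability by CellTiter-Fluor fluorescence 1 h post-reagent.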

The nature of test [2]: Nuclear factor erythroid 2-related factor 2/antioxidant responsive element (Nrf2/ARE) small molecule agonists: luciferase reporter gene qHTS assay in human keratinocytes (AID 1919969). Note: nearly all actives have a fitted effect of over 35% in size. For orientation: A reporter such as luciferase makes a cellular process visible.
Test [3] has as its target Gonadotropin-releasing hormone receptor (Homo sapiens) (UniProt P30968). Nature of the test: Human gonadotropin-releasing hormone receptor (GnRHR) small molecule agonists, calcium flux assay in GnRHR-HEK293 cells (AID 1920063). Note: nearly all actives have a fitted effect of over 35% in size. A digest of the protocol:
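Calcium flux, agonist mode, human GnRHR stably integrated in HEK293; dye 1 h at 37 C before compound; Ex/Em=480/540 kinetic read, 3 min; 15 concentrations, triplicate.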
On the technique in general: Calcium flux is commonly read through the fluorescence of an indicator in the cells.

Test [4] concerns the target KiSS-1 receptor (Homo sapiens) (UniProt Q969F8). Nature of the test: Human kisspeptin (KISS1R) small molecule agonists, calcium flux assay in KISS1R-HEK293 cells (AID 1920064; active = well fitted curve in the direction sought with a large enough effect in the repeat runs; an effect the other way counts as inactive or inconclusive). A digest of the protocol:
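Triplicate 15-concentration series were applied to dye-loaded human KISS1R HEK293 cells, and agonist-evoked calcium fluorescence was captured for 3 min.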

Test [5] in a line: G protein-coupled receptor (GPCR) small molecule agonists, calcium flux assay: HEK293 wild type cell line counter screen (AID 1920065). An outline of the steps:
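Non-specific calcium responders were flagged by adding DMSO-dissolved compounds to dye-loaded cells and reading 480/540 nm fluorescence each second for 3 min; ATP served as positive control.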

A short description of test [6]: p53 small molecule agonists, cell-based qHTS assay with human liver microsomes (AID 1963577). A digest of the protocol: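 Cells carrying a p53-responsive bla reporter were rested 5 h (37 C, 5% CO2) before compound transfer. Human liver microsomes plus NADPH, 0.5 mg/mL final apiece, supplied metabolism during the 16 h 37 C exposure.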
The nature of test [7]: p53 small molecule agonists, cell-based qHTS assay with rat liver microsomes (AID 1963578). A digest of the protocol:
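Fluorescence from a beta-lactamase reporter under a p53 response element was measured after cells had been incubated 16 h at 37 C with test compound and rat liver microsomes plus NADPH (0.5 mg/mL final each).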

A short description of test [8]: p53 small molecule agonists, cell-based qHTS assay with human liver microsomes: qHTS cell viability counter screen (AID 1963579). Note: nearly all actives have a fitted effect of over 45% in size. An outline of the steps: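 Seed p53RE-bla cells at 4,000 per well; incubate 5 h at 37 C; add compound, human liver microsomes and NADPH; incubate 16 h at 37 C; add CellTiter-Glo; after 30 min at room temperature, read luminescence.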
In general terms: In qHTS, concentration-response curves come from the screen itself.

The nature of test [9]: p53 small molecule agonists, cell-based qHTS assay with rat liver microsomes: qHTS cell viability counter screen (AID 1963580). Note: nearly all actives have a fitted effect of over 45% in size. A digest of the protocol:
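After the beta-lactamase ratio was read, CellTiter-Glo was added to the same wells and luminescence measured at 30 min; cells had been treated 16 h at 37 C with compounds, rat liver microsomes and NADPH (0.5 mg/mL final each).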

Test [10] is described as follows: p53 small molecule agonists, cell-based qHTS assay: qHTS cell viability counter screen (AID 1963581). Note: nearly all actives have a fitted effect of over 45% in size. Note: potency is the fitted concentration of half-maximal effect. A digest of the protocol:
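Multiplexed with the reporter read, a CellTiter-Glo step (30 min, room temperature) gauges ATP-based viability of HCT-116 p53RE-bla cells after 16 h compound incubation at 37 C.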

A short description of test [11]: p53 small molecule agonists, cell-based qHTS assay (AID 1963582; active = well fitted activation curve with a large enough effect in the signal ratio in the repeat runs, not every such curve was filed as active; the % refers to the signal ratio). An outline of the steps: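 Beta-lactamase reporter cells (p53RE-bla) treated with compounds for 16 h at 37 C; FRET substrate, 2 h, room temperature; fluorescence intensity.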
The target of test [12] is 5-hydroxytryptamine receptor 2A (Homo sapiens) (UniProt P28223). The test can be described thus: 5-hydroxytryptamine receptor 2A (HTR2A) small molecule antagonists, cell-based qHTS assay (AID 1963586). Note: nearly all actives have a fitted effect of over 45% in size. An outline of the steps: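 CHO cells stably expressing human HTR2A were plated for 18 h at 37 C, then loaded with calcium dye for 1 h. Compounds were preincubated 5 min at room temperature before DOI (4 nM solution) was added. Kinetic fluorescence was read for 3 min.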

For test [13] the target is unchanged. Nature of the test: 5-hydroxytryptamine receptor 2A (HTR2A) small molecule agonists, cell-based qHTS assay (AID 1963587). Note: nearly all actives have a fitted effect of over 30% in size. Note: potency is the fitted concentration of half-maximal effect. An outline of the steps: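 CHO cells stably expressing human HTR2A, plated 18 h, loaded with calcium dye 1 h at 37 C. Agonist mode: compounds added and intracellular calcium fluorescence recorded kinetically for 2 min at 1 sec intervals.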

Test [14] addresses Muscarinic acetylcholine receptor M1 (Homo sapiens) (UniProt P11229). Nature of the test: Cholinergic receptor muscarinic 1 (CHRM1) small molecule antagonists, cell-based qHTS assay (AID 1963588). Note: nearly all actives have a fitted effect of over 40% in size. An outline of the steps:
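Compounds were tested at 15 concentrations in three independent runs. Dye-loaded CHRM1-CHO cells were exposed 5 min at room temperature before stimulation by acetylcholine added at 50nM. Intracellular calcium was read kinetically on FDSS for 3 min.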

The target is the same in test [15]. Nature of the test: Cholinergic receptor muscarinic 1 (CHRM1) small molecule agonists, cell-based qHTS assay (AID 1963589). Note: nearly all actives have a fitted effect of over 35% in size. An outline of the steps:
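qHTS, 15-point titration, 3 independent runs: compounds pin-transferred onto dye-loaded CHRM1-CHO cells (human M1), calcium fluorescence followed every second to detect agonism.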

Test [16] is described as follows: cAMP Responsive Elements (CRE) small molecule agonists, cell-based qHTS assay (AID 1963590). An outline of the steps: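 Quantitative HTS for CRE agonists: HEK 293T CRE-bla cells, overnight plating, 3 h compound incubation at 37 C/5% CO2, then 2 h room-temperature LiveBLAzer B/G FRET substrate loading.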
A short description of test [17]: cAMP Responsive Elements (CRE) small molecule antagonists, cell-based qHTS assay (AID 1963591; active = well fitted inhibition curve with a large enough effect in the signal ratio in the repeat runs, not every such curve was filed as active; the % refers to the signal ratio). An outline of the steps: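 Fluorescence intensity from cleaved LiveBLAzer B/G substrate (2 h, room temperature) quantified CRE-bla activity in HEK 293T cells exposed 3 h to compound with 0.25 uM final NKH477.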
In test [18] the target is Beta-2 adrenergic receptor (Homo sapiens) (UniProt P07550). The test can be described thus: Adrenergic beta2 receptor (ADRB2) small molecule antagonists, cell-based qHTS assay (AID 1963592). Note: series mostly up to about 92 µM; nearly all actives have a fitted effect of over 50% in size. A digest of the protocol: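 Assay format: CHO-ADRB2 cells, 18-20hr seeding at 37C/5% CO2, then compound plus 1nM isoproterenol agonist mix for 0.5hr RT. Homogeneous time-resolved fluorescence cAMP detection after 1hr, expressed as 665/615 nm ratio.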

For test [19] the target is unchanged. Nature of the test: Adrenergic beta2 receptor (ADRB2) small molecule agonists, cell-based qHTS assay (AID 1963593).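 Note: CHO cells stably overexpressing human ADRB2.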 An outline of the steps: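 CHO cells stably over-expressing ADRB2 were plated overnight at 37C, then dosed with compounds plus a stimulation mix containing 100uM IBMX and 25uM Ro-20-1724 for 0.5hr at room temperature. cAMP was measured by HTRF competition, 1hr.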

In test [20] the target is D(2) dopamine receptor (Homo sapiens) (UniProt P14416). Nature of the test: Dopamine D2 receptor (DRD2) small molecule agonists, cell-based qHTS assay (AID 1963594). Note: nearly all actives have a fitted effect of over 35% in size. An outline of the steps: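 HEK293 cells stably expressing human DRD2, pre-treated with PDE inhibitor Ro20-1724 (0.1 mM final) and compound 10 min at room temperature, then stimulated with NKH477 (200nM […]) for 30 min. cAMP read by HTRF (665/620 nm).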

Experimental findings from PubChem BioAssay (Tox21) are described below.

“And” between values parts separate entries of the source, which are not always exact repeats. Identical values can stand only once. Records with an inconclusive call do not appear. A structure can be active in one record and inactive in another. The source made the active and inactive calls. Unless noted, calls come from the whole dose curve.

5-hydroxytryptamine receptor 2A (Homo sapiens), sequence (P28223 whole entry, looked up): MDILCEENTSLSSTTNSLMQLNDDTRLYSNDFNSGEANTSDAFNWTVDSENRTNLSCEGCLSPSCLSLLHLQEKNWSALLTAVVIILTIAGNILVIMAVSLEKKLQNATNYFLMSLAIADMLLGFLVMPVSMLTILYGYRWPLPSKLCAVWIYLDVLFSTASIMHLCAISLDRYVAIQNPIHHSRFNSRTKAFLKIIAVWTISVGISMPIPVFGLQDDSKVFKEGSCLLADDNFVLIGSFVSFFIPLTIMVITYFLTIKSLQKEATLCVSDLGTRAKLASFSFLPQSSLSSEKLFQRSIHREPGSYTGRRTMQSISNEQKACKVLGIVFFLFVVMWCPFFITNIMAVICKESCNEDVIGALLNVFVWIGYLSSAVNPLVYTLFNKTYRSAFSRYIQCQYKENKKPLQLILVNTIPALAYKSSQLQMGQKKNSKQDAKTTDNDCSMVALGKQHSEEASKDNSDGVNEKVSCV
Gonadotropin-releasing hormone receptor (Homo sapiens), sequence (P30968 whole entry, looked up): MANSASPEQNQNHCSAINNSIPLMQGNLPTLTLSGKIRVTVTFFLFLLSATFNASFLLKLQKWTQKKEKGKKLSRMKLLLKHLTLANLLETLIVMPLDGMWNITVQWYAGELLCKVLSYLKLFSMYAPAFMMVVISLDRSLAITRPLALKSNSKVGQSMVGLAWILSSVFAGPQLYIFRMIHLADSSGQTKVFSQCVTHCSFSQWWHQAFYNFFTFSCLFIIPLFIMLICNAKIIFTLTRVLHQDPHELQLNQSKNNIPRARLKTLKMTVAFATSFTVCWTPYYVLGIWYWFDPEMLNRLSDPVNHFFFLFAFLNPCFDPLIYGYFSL
KiSS-1 receptor (Homo sapiens), sequence (Q969F8 whole entry, looked up): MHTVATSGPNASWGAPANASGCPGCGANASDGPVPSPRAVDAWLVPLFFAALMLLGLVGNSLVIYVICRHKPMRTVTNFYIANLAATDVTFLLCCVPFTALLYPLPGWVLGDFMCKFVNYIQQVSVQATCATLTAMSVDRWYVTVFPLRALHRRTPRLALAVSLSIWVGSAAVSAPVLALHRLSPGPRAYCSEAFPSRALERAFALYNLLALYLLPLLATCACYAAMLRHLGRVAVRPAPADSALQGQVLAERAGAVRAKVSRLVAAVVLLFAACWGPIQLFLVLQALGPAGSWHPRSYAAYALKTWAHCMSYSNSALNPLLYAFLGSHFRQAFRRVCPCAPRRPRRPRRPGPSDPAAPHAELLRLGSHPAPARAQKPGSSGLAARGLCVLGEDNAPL
D(2) dopamine receptor (Homo sapiens), sequence (P14416 whole entry, looked up): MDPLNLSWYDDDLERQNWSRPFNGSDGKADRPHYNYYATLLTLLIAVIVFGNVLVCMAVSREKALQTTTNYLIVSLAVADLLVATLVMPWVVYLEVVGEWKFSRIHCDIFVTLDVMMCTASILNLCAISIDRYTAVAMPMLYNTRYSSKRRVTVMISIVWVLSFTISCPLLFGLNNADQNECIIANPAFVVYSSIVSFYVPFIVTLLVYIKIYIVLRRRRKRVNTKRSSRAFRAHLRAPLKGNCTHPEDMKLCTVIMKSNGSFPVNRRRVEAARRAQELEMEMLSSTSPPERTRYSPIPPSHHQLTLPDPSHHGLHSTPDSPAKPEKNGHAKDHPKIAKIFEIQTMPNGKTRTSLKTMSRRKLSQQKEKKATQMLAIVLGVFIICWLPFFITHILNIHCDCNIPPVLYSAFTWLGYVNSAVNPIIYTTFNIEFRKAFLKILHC
Muscarinic acetylcholine receptor M1 (Homo sapiens), sequence (P11229 whole entry, looked up): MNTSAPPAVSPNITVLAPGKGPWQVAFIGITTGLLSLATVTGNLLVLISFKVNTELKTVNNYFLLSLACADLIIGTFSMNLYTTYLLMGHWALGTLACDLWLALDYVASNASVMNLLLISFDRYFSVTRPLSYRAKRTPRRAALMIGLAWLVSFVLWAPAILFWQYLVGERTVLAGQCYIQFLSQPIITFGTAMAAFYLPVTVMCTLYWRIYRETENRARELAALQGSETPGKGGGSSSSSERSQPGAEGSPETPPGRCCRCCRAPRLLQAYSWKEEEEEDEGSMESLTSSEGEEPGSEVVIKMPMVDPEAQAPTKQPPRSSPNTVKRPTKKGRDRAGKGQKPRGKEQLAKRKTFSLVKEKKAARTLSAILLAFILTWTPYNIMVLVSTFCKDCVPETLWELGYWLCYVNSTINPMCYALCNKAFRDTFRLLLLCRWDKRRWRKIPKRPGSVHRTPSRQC
Beta-2 adrenergic receptor (Homo sapiens), sequence (P07550 whole entry, looked up): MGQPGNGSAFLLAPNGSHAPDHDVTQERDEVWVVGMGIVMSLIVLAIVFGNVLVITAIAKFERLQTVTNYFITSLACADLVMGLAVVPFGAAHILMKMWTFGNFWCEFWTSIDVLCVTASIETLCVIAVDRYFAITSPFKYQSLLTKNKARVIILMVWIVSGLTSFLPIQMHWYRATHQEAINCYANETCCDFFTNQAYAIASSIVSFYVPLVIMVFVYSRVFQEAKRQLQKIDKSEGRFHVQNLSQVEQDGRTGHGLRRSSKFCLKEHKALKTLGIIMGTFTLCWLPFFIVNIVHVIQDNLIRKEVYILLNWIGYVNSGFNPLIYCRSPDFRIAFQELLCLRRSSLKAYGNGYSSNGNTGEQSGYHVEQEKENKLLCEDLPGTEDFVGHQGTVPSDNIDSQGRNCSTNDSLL

Turning to `C=CC(=O)OCCCCCC`, the Potency result in test [1], in test [2], in test [3], in test [4], in test [5] and in [6] was “inactive” each time. In addition, the Potency result in test [7], in test [8], in [9], in test [11], in test [12] and in [13] was “inactive” in each case. The Potency result in [14], in [15], in test [16], in test [17], in test [18] and in [19] was “inactive” each time. In [20], the Potency entry is “inactive”. Besides, the Potency in [10] is 363 nM (active).

For `CC(C)(O)Cc1ccccc1`, the Potency entry in test [1], in test [2], in test [3], in test [4], in [5] and in [6] was “inactive” each time. For the same molecule, the Potency result in [7], in test [8], in test [9], in test [10], in test [11] and in [12] was “inactive” throughout. For the same molecule, the Potency result in test [13], in [14], in [15], in [16], in [17] and in [18] was “inactive” each time. Moreover, the Potency entry in test [19] and in test [20] was “inactive” in each case.

Consider `[Cl][Dy]([Cl])[Cl]`, for which the Potency entry in [1], in test [2], in [3], in [4], in test [5] and in test [6] was “inactive” throughout. The Potency result in test [7], in [8], in test [9], in [10], in test [11] and in test [12] was “inactive” each time. In addition, the Potency entry in test [13], in test [14], in test [15], in [16], in test [17] and in test [18] was “inactive” each time. The Potency entry in [19] and in [20] was “inactive” each time.

Take `CCCCCCC(C)(C)C(=O)O`: the Potency entry in test [1], in [2], in test [3], in [4], in test [5] and in [6] was “inactive” throughout. For the same molecule, the Potency result in [7], in test [8], in test [9], in [10], in test [11] and in [12] was “inactive” throughout. For the same molecule, the Potency entry in test [13], in test [14], in test [15], in test [16], in test [17] and in test [18] was “inactive” in each case. Also, the Potency entry in test [19] and in test [20] was “inactive” in each case.

Consider `O=C1C(O)=C(O)C(=O)C(O)=C1O`, for which the Potency result in test [1], in test [2], in test [3], in test [4], in [5] and in test [6] was “inactive” throughout. Also, the Potency entry in [7], in test [8], in test [9], in [10], in [11] and in test [12] was “inactive” each time. For the same molecule, the Potency entry in test [14], in test [15], in test [16], in [17], in test [18] and in test [19] was “inactive” each time. Moreover, the Potency entry in test [20] is “inactive”. For the same molecule, the Potency in test [13] was 47.7 nM (active).

Regarding `NCCc1ccc(O)c(O)c1`, the Potency result in [1], in test [2], in [3], in test [4], in [5] and in [6] was “inactive” throughout. The Potency entry in test [7], in test [8], in test [9], in test [10], in test [11] and in test [12] was “inactive” throughout. The Potency result in [14], in test [15], in test [16], in test [17] and in [18] was “inactive” in each case. Further, in [13], the Potency entry is “inactive and 6.01 µM (active)”.

As for `CC(=O)NCCO`, the Potency entry in test [1], in test [2], in test [3], in test [4], in [5] and in [6] was “inactive” each time. Moreover, the Potency entry in [7], in test [8], in [9], in test [10], in test [11] and in test [12] was “inactive” throughout. The Potency result in test [13], in test [14], in test [15], in test [16], in test [17] and in test [18] was “inactive” in each case. Besides, the Potency result in [19] and in test [20] was “inactive” throughout.
